High-throughput results as filed in PubChem.
Only some compounds are listed: those with a hit (about 2.4% of all), similar ones and a draw of the others.
C diff HTS: C. difficile growth inhibitors, primary screen, HTS; growth activity, negative = inhibition, % at 16 µg/mL (by protocol); Clostridium difficile clinical isolate growth, OD600, 24 h; stronger effect = lower value; 86,000 tested, 0.25% active;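 active = mean growth activity at or below -80% and every replicate also at or below -80%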;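 also: 0% = DMSO wells and -100% = levofloxacin 16 µg/mL wells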
Pf Dd2 growth: P. falciparum Dd2 growth inhibitors, primary screen, SYBR Green fluorescence, single dose replicates; 72 h; stronger effect = lower value; activity change, % at 10 µM; 94,000 tested, 2.3% active; AID 1159554, 2015; in the data active = activity change below about -80%
* hit, by the source's call; ? = inconclusive; / = not tested or not shown; ! = a repeat was not active.

SMILES	C diff HTS	Pf Dd2 growth
C[C@@H]1CN([C@@H](C)CO)C(=O)c2cc(NS(C)(=O)=O)ccc2O[C@H]1CN(C)Cc1ccc(C(=O)Nc2ccccc2N)cc1	-1	-8
C[C@@H]1CN([C@@H](C)CO)C(=O)c2cc(NC(=O)Nc3ccc4c(c3)OCO4)ccc2O[C@H]1CN(C)Cc1ccc(C(=O)Nc2ccccc2N)cc1	-1	-73
C[C@@H]1CN([C@@H](C)CO)C(=O)c2cc(NS(=O)(=O)c3cn(C)cn3)ccc2O[C@@H](C)CCCCO[C@@H]1CN(C)C(=O)c1ccncc1	3	23
C[C@@H]1CN([C@@H](C)CO)C(=O)c2cc(NC(=O)c3ccccc3)ccc2O[C@@H](C)CCCCO[C@H]1CN(C)Cc1ccc(C(F)(F)F)cc1	33	-84*
CCCNC(=O)N[C@@H]1CC[C@H](CC(=O)NC2CCCCC2)O[C@H]1CO	-1	9
C[C@H](CO)N1C[C@H](C)[C@@H](CN(C)Cc2ccc(C(=O)Nc3ccccc3N)cc2)Oc2c(NC(=O)Nc3ccc4c(c3)OCO4)cccc2C1=O	/	-88*
C[C@H](CO)N1C[C@H](C)[C@H](CN(C)C(=O)Nc2cccc3ccccc23)Oc2ccc(NC(=O)Cc3cn(C)c4ccccc34)cc2CC1=O	-4	-85*
CC(C)NC(=O)N[C@@H]1CC[C@@H](CCNC(=O)C2CCOCC2)O[C@H]1CO	/	15
O=C(NC1CCCCC1)N1CC2(C1)[C@H](c1ccccc1)[C@@H](CO)N2CC1CC1	50	18
C[C@H]1CN([C@@H](C)CO)C(=O)c2cccc(NC(=O)c3nc4ccccc4s3)c2O[C@H]1CN(C)C(=O)Nc1ccc(C(F)(F)F)cc1	3	-73
C[C@@H]1CN([C@@H](C)CO)C(=O)c2cc(NC(=O)Cc3ccccc3)ccc2O[C@@H](C)CCCCO[C@@H]1CN(C)C(=O)Cc1ccccc1	-3	-56
O=C(C[C@H]1CC[C@@H](NS(=O)(=O)c2ccccc2)[C@H](CO)O1)N1CCN(c2ccccc2)CC1	-3	-5
COc1ccc2c3c(n(C)c2c1)[C@@H](CO)N(Cc1ccccc1F)CC31CCN(CC2CC2)CC1	4	-88*
COc1ccc2c3c(n(C)c2c1)[C@H](CO)N(CC1CC1)CC31CCN(Cc2ccc(F)cc2)CC1	12	-85*
C[C@@H]1CN([C@@H](C)CO)C(=O)c2cccc(NC(=O)CCCCCC(=O)Nc3ccccc3N)c2O[C@@H]1CN(C)S(=O)(=O)c1ccc(Cl)cc1	-8	-93*
Cc1ccccc1S(=O)(=O)N(C)C[C@H]1OCc2ccccc2-c2c(n(C)c3ccccc23)C(=O)N([C@@H](C)CO)C[C@@H]1C	/	-85*
COc1ccc2c3c([nH]c2c1)[C@@H](CO)N(C(=O)CN(C)C)CC31CN(Cc2ccccc2)C1	2	-55
Cc1noc(C)c1S(=O)(=O)N(C)C[C@@H]1Oc2ccc(NC(=O)Nc3ccccc3)cc2CC(=O)N([C@@H](C)CO)C[C@@H]1C	/	9
C[C@H](CO)N1C[C@H](C)[C@H](CN(C)C(=O)c2cccc(F)c2)Oc2cc(C#CC3CCCC3)ccc2S1(=O)=O	/	-65
C[C@@H]1CN([C@H](C)CO)C(=O)Cc2cc(NC(=O)Cc3ccccc3)ccc2O[C@H]1CN(C)Cc1ccc(C(=O)Nc2ccccc2N)cc1	11	-5
C/C=C/c1cnc2c(c1)C(=O)N([C@@H](C)CO)C[C@@H](C)[C@@H](CN(C)C(=O)NC1CCCCC1)O2	1	14
CCNC(=O)C[C@H]1CC[C@@H]2[C@@H](COc3ccc(NC(=O)c4ccccc4)cc3C(=O)N2C)O1	2	-9
N#Cc1ccc(-c2ccc(C3[C@@H]4CN(C(=O)C5CCCCC5)C[C@H]3N4)cc2)cc1 (some centres not stated)	-8	-88*!
N#Cc1ccc(-c2ccc([C@@H]3[C@@H]4CN(Cc5cocn5)C[C@H]3N4)cc2)cc1	11	?
COc1ccc(CN2C[C@H](O)COC[C@@H]3O[C@H](CC(=O)N4CCc5ccccc5C4)CC[C@H]32)cc1	/	-9
SMILES	C diff HTS	Pf Dd2 growth
COc1ccc2c3c([nH]c2c1)[C@@H](CO)N(C(=O)c1cccnc1)CC31CCN(C(=O)NC(C)C)CC1	4	-65
O=C(C[C@H]1C[C@H]2c3cc(NC(=O)Nc4ccc(C(F)(F)F)cc4)ccc3O[C@H]2[C@H](CO)O1)NCc1cccnc1	-2	-30
CO[C@H]1CN(C)C(=O)c2cc(NC(=O)c3ccc(-c4ccccc4)cc3)ccc2OC[C@@H](C)NC[C@H]1C	/	-78
CCC(=O)N1CCC2(CC1)CN(S(C)(=O)=O)[C@H](CO)c1c2c2ccc(OC)cc2n1C	-2	26
CCC(=O)N1CC2(CCN(C(=O)Nc3ccccc3F)CC2)c2c([nH]c3cc(OC)ccc23)[C@H]1CO	4	-90*
C[C@H]1CCCCO[C@@H](CN(C)Cc2ccc(C(F)(F)F)cc2)[C@@H](C)CN([C@@H](C)CO)C(=O)c2cc(NC(=O)c3ccccc3)ccc2O1	13	-59
